Test [1] can be described thus: qHTS assay to identify small molecule agonists of H2AX - cell viability counter screen (AID 1224847; calls by dose curve; further: top concentration of the series differs between compounds; nearly all actives have a fitted effect of over 30% in size). The gist of the method:
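Cells plated first: CHO-K1, 1000 per well in 10% FBS medium, incubated overnight at 37C. Then 15-point compound titration added (final DMSO 0.76%) for 3 hr. Finally CellTiter-Glo added and luminescence read.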
On the technique in general: Quantitative high-throughput screening tests each substance at several concentrations.

The nature of test [2]: qHTS assay to identify small molecule agonists of the estrogen related receptor (ERR) signaling pathway from Tox21 library (AID 1224849; calls by dose curve; further: nearly all actives have a fitted effect of over 15% in size). The note with it: ERR reporter cell line, ONE-Glo luciferase, 18 h; at 92.4 µM (top of the series) unless noted. The gist of the method: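 Six hours post-seeding at 37 C/5% CO2, ERR cells receive DMSO-solubilised compounds; after 18 h at 37 C, ONE-Glo reagent is applied and luminescence recorded.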

Test [3] can be described thus: qHTS RealTime-Glo MT Cell Viability Assay in HepG2 cells - 24 hour (AID 1224867). Further: nearly all actives have a fitted effect of over 50% in size. The gist of the method: (§1)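 Real-time, nonlytic viability: 600 HepG2 cells/well mixed with NanoLuc enzyme plus prosubstrate; 5 h settle, compound (DMSO) added by pintool; luminescence monitored over 40 h at 37 C.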
A short description of test [4]: qHTS RealTime-Glo MT Cell Viability Assay in HEK293 cells - 32 hour (AID 1224868). Further: nearly all actives have a fitted effect of over 50% in size. Further: potency means the concentration at half of the fitted maximal effect. On activity change, negative = cytotoxic: top concentration of the series differs between compounds. The gist of the method:
(§2)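 Cells + reagent dispensed (600 cells/well, HEK293) → 5 h at 37 C/5% CO2 → 23 nL compound in DMSO pinned → 40 h at 37 C → luminescence read at 0, 8, 16, 24, 32, 40 h.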

The nature of test [5]: A CellTox Green Cytotoxicity Assay to monitor cytotoxicity in HEK293 cells - 0 hour (AID 1224869). Further: nearly all actives have a fitted effect of over 50% in size. The gist of the method: (§3)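 Seeding of HEK293 cells together with cytotoxicity dye preceded a 5 h incubation at 37 C/5% CO2. Test compounds in DMSO were then added and fluorescence monitored across 40 h.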
A short description of test [6]: qHTS RealTime-Glo MT Cell Viability Assay in HepG2 cells - 40 hour (AID 1224870). Further: nearly all actives have a fitted effect of over 50% in size. In short, it runs like this:
(§4)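 HepG2 cells (600/well) mixed with RealTime-Glo MT reagent, settled 5 h at 37 C/5% CO2 before compound addition. Nonlytic NanoLuc luminescence from viable-cell prosubstrate reduction read repeatedly during 40 h treatment at 37 C.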

Test [7] is described as follows: A CellTox Green Cytotoxicity Assay to monitor cytotoxicity in HEK293 cells - 40 hour (AID 1224871). Further: nearly all actives have a fitted effect of over 45% in size. Further: potency means the concentration at half of the fitted maximal effect. The gist of the method: as §3
Test [8] is described as follows: qHTS RealTime-Glo MT Cell Viability Assay in HepG2 cells - 8 hour (AID 1224873). Further: nearly all actives have a fitted effect of over 55% in size. The gist of the method: as §4
Test [9] in a line: qHTS RealTime-Glo MT Cell Viability Assay in HEK293 cells - 40 hour (AID 1224874). Further: nearly all actives have a fitted effect of over 50% in size. Further: potency means the concentration at half of the fitted maximal effect. The conditions noted are these: RealTime-Glo luminescence; max response: hits give low values. The gist of the method: (§5)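 Tox21 screen in HEK293 using RealTime-Glo MT chemistry, with cells and reagent co-dispensed. Luminescence proportional to viable cell number was captured at intervals during 40 h compound exposure at 37 C.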

Test [10] in a line: A CellTox Green Cytotoxicity Assay to monitor cytotoxicity in HepG2 cells - 16 hour (AID 1224876). Further: nearly all actives have a fitted effect of over 45% in size. The gist of the method:
(§6)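 Nonlytic assay: viable cells exclude the dye, so fluorescence scales with cell death. HepG2 at 600 cells/well, compounds added after 5 h, signal read across 40 h.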

Test [11] can be described thus: qHTS RealTime-Glo MT Cell Viability Assay in HepG2 cells - 32 hour (AID 1224877). Further: nearly all actives have a fitted effect of over 55% in size. In short, it runs like this:
as §1

Test [12] is described as follows: A CellTox Green Cytotoxicity Assay to monitor cytotoxicity in HepG2 cells - 24 hour (AID 1224878). Further: nearly all actives have a fitted effect of over 45% in size. In short, it runs like this:
as §6

Test [13] can be described thus: A CellTox Green Cytotoxicity Assay to monitor cytotoxicity in HepG2 cells - 40 hour (AID 1224879). Further: nearly all actives have a fitted effect of over 40% in size. Further: potency means the concentration at half of the fitted maximal effect. The gist of the method:
as §6

The nature of test [14]: qHTS assay to identify small molecule agonists of H2AX (AID 1224845; active means well fitted activation curve with a large enough effect in the signal ratio in the repeat runs, not every such curve was filed as active; the % refers to the signal ratio). The gist of the method:
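Wild-type CHO-K1 cells, plated overnight, exposed 3hr at 37C to 15 concentrations (0.76% DMSO final). Lysed, then HTRF anti-pH2AX (S139) cryptate and anti-H2AX-d2 antibodies, 24 hr room temperature; 665/620 nm emission read.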

Test [15] in a line: qHTS RealTime-Glo MT Cell Viability Assay in HEK293 cells - 16 hour (AID 1224872). Further: nearly all actives have a fitted effect of over 50% in size. Further: potency means the concentration at half of the fitted maximal effect. On activity change, negative = cytotoxicity: top concentration of the series differs between compounds. The gist of the method: as §2
A short description of test [16]: A CellTox Green Cytotoxicity Assay to monitor cytotoxicity in HEK293 cells - 24 hour (AID 1224875). Further: nearly all actives have a fitted effect of over 45% in size. Further: potency means the concentration at half of the fitted maximal effect. In short, it runs like this:
as §3

Test [17] can be described thus: qHTS RealTime-Glo MT Cell Viability Assay in HEK293 cells - 0 hour (AID 1224880). Further: nearly all actives have a fitted effect of over 45% in size. Further: potency means the concentration at half of the fitted maximal effect. On activity change, negative = cytotoxicity: top concentration of the series differs between compounds. In short, it runs like this:
as §5

Test [18] in a line: qHTS assay to identify small molecule agonists of the hypoxia (HIF-1) signaling pathway (AID 1224846; active means well fitted activation curve with a large enough effect in the signal ratio in the repeat runs, not every such curve was filed as active; the % refers to the signal ratio). The gist of the method: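 Hypoxia-pathway activation was scored as increased beta-lactamase from an HRE-controlled reporter in ME-180 cells; plated at 2,000 cells per well with 0.5% dialyzed FBS, they were exposed 17 hrs to compounds and then given CCF4-AM.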
Test [19] in a line: qHTS assay to identify small molecule antagonists of the estrogen related receptor (ERR) signaling pathway from Tox21 library (AID 1224848). Further: nearly all actives have a fitted effect of over 50% in size. Further: potency means the concentration at half of the fitted maximal effect. In short, it runs like this: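 Luminescent reporter read-out (ONE-Glo) from NTP's ERR cell line after 18 h treatment at 37 C with DMSO-dissolved Tox21 compounds; cells pre-plated 6 h beforehand at 2,000 per well.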

Values without a mark were called inactive. Records with an inconclusive call do not appear. Active and inactive are the calls of the source. Unless noted, the call rests on the fitted dose curve; in most records, active means well fitted curve in the direction sought with a large enough effect in the repeat runs; inconclusive means weak or mixed curves; inactive means no such curve, though single readings can be large; an effect the other way counts as inactive or inconclusive.
On the % scale 0 is the no-effect control and ±100 the full control effect.

Take `CC[C@]12CCCN3CCc4c(n(c5ccccc45)C(=O)C1)[C@@H]32`: the Potency entry in [1], in [3], in [5], in test [6], in [7] and in test [8] was “inactive” throughout. Besides, the Potency entry in test [10], in [11] and in test [12] was “inactive” each time. In addition, the activity change, positive = activation in test [2] is -17.2% [at 42.5 µM]. Further, the Potency is 4.77 µM (active) in test [4], 4.25 µM (active) in test [9] and 6.74 µM (active) in test [13].
In the case of `COCCOCCOCCOCCOC`, the Potency result in [14], in test [1], in test [3], in test [4], in [5] and in [6] was “inactive” throughout. For the same compound, the Potency entry in [7], in test [15], in test [8], in [16], in [10] and in test [11] was “inactive” each time. Also, the Potency result in test [12], in test [13] and in test [17] was “inactive” in each case. Besides, the max response in test [9] is -6.35%.
As to `Cc1cc(O)ccc1N`, the result in test [18] was inactive. The activity change, positive = activation in test [2] was -16.6%. Besides, the Potency result in test [3], in [5], in [6], in test [11], in test [12] and in test [13] was “inactive” in each case. The Potency in test [4] is 49.2 µM (active); in test [7], 34.9 µM (active); in test [15], 49.2 µM (active); in [9] it was 43.9 µM (active); in test [16], 34.9 µM (active); in [17], 12.4 µM (active).
Take `NC[C@H]1O[C@H](O[C@H]2[C@H](O)[C@@H](O[C@H]3O[C@H](CO)[C@@H](O)[C@H](N)[C@H]3O)[C@H](N)C[C@@H]2N)[C@H](O)[C@@H](O)[C@@H]1O`: the activity change, negative = cytotoxicity was 4.56% [at 14 µM] in [1], -0.929% [at 6.97 µM] in test [3], 8.96% [at 6.97 µM] in test [15] and 12.9% [at 6.97 µM] in test [17]. Further, the activity, negative = inhibition in [19] is 17.9% [at 8.39 µM]. Further, in test [2], the activity change, positive = activation is 8.77% [at 8.39 µM]. Further, the figures for the activity change, negative = cytotoxic in test [4], in test [6] and in [11] were 12.4% [at 6.97 µM], -6.23% [at 6.97 µM] and -15.9% [at 6.97 µM], respectively. Also, the values for the cytotoxicity in test [5] and in [12] were 6.99% [at 6.97 µM] and 10.9% [at 6.97 µM], respectively. The cytotoxicity increase is 9.35% [at 6.97 µM] in test [7] and 9.32% [at 6.97 µM] in test [13]. Besides, in [8], the viability change, negative = cytotoxic is 5.97% [at 6.97 µM]. Further, the max response in [9] was 12.1%. For the same compound, the activity change in [16] was 8.95% [at 6.97 µM, hits give high values].
`CC(C)(C)C1CCCCC1O` (centres undefined): the Potency result in test [14], in test [1], in test [3], in [4], in test [5] and in test [6] was “inactive” each time. Further, the Potency result in test [7], in test [15], in test [8], in test [16], in test [11] and in [17] was “inactive” in each case. Also, the max response in [9] was 0.612%.
With `Cc1cc(NC(=O)C(=O)O)cc(C)c1Oc1ccc(O)c2c1CCC2`, in [18], the call was inactive. The Potency result in test [1], in test [19], in test [3], in test [4], in test [5] and in test [6] was “inactive” in each case. Further, the Potency entry in test [7], in test [15], in test [8], in [16], in test [11] and in test [12] was “inactive” each time. Also, the Potency entry in test [13] and in [17] was “inactive” each time. For the same compound, in [2], the activity change, positive = activation was 1.77%. For the same compound, the max response in [9] was -8.77%.
For the compound `Cc1ccc2c(ccc3ccccc32)c1`, the Potency entry in test [14], in test [3], in [5], in test [6], in test [7] and in test [15] was “inactive” in each case. Moreover, the Potency result in test [16], in test [11], in test [12], in test [13] and in [17] was “inactive” each time. In addition, the compound was called inactive in test [18].
With `CCN(CC)CCOc1ccc2c(c1)C(=O)c1cc(OCCN(CC)CC)ccc1-2`, the compound was called inactive in test [18]. Moreover, the Potency in [19] is 18.8 µM (active); in [4] it was 13.4 µM (active); in [9] it was 15.1 µM (active); in [13], 26.8 µM (active). The activity change, positive = activation in [2] is -38.3% [at 42.5 µM]. Moreover, the Potency entry in test [5], in test [16], in [10] and in [17] was “inactive” in each case.
Take `N#Cc1c(F)cccc1F`: the compound was called inactive in test [18]. The Potency result in test [1], in test [3], in [4], in test [5], in test [6] and in test [7] was “inactive” throughout. In addition, the Potency result in [15], in test [8], in [16], in test [10], in test [11] and in test [12] was “inactive” each time. In addition, the Potency entry in [13] and in test [17] was “inactive” throughout. In addition, the max response in [9] was -15.1%.
For the compound `CCN1CCC[C@H]1CNC(=O)c1c(OC)ccc(Br)c1OC`, the Potency result in [14], in test [1], in test [3], in test [4], in test [5] and in [7] was “inactive” each time. In addition, the Potency result in test [15], in test [8], in [16], in [10], in test [11] and in [12] was “inactive” each time. Besides, the Potency entry in test [13] and in [17] was “inactive” in each case. Further, the max response in [9] was 12.2%.
Consider `Nc1nc(CC(=O)O)cs1`, for which the activity change, positive = activation in test [2] was -48.9%. For the same compound, the Potency result in test [3], in [5], in test [7], in [15], in test [8] and in test [16] was “inactive” in each case. In addition, the Potency result in test [10], in test [11], in [12], in test [13] and in [17] was “inactive” throughout.
For `CC1(C)CCC(C)(C)c2cc(NC(=O)c3ccc(C(=O)O)cc3)ccc21`, the outcome in test [18] was inactive. Further, the Potency entry in test [1], in test [3], in test [5], in test [6], in test [7] and in test [16] was “inactive” throughout. Moreover, the Potency entry in [10], in test [11], in test [12] and in [13] was “inactive” in each case.
For `C[C@H](CCC(=O)O)[C@H]1CC[C@H]2[C@@H]3[C@H](O)C[C@@H]4C[C@H](O)CC[C@]4(C)[C@H]3CC[C@]12C`, the Potency entry in test [1], in test [3], in [5], in test [10], in test [11] and in test [12] was “inactive” throughout. In addition, the Potency result in [13] and in [17] was “inactive” in each case.
Consider `CC(C)NCC(O)c1cc(O)cc(O)c1` (centres undefined), for which the Potency entry in [14], in test [1], in test [19], in test [3], in test [4] and in test [5] was “inactive” in each case. The Potency entry in [6], in test [7], in test [15], in test [8], in [10] and in test [11] was “inactive” throughout. Also, the Potency entry in test [12] and in test [13] was “inactive” each time. In addition, the activity change, positive = activation in test [2] is 10.5% [at 42.5 µM]. The max response in [9] is 1.47%.

The values are drawn from PubChem BioAssay (Tox21).
